# Compound activity: PubChem BioAssay, ICCB-Longwood Screening Facility, Harvard Medical School
# fixLJ activator: increases Burkholderia fixLJ two-component signaling; B. multivorans fixK-promoter GFP reporter, 18 h; stronger effect = higher value; z-score (no concentration beside the values); actives 0.3% (n = 29,000); AID 1918990;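 active means replicate mean overnight rise in green fluorescent reporter signal, 3 or more SD over negative controls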
# Numbers stand for hits; – = inactive; ! = not confirmed by another sample. This is one part of a sample in which hits are shown more often than they occur.
SMILES,fixLJ activator
CCCCN(CC)CCCNC(=O)Cn1ncc2c3ccccc3n(Cc3ccc(F)cc3)c2c1=O,–
Cc1cc(CC2CN(C(=O)c3ccccc3OC(F)F)CC2O)n[nH]1 (stereo not drawn),–
O=C(Cn1ncc2c3ccccc3n(Cc3cccc(Cl)c3)c2c1=O)NCCCN1CCCCC1,16
COc1ccc2c(c1)c(C(=O)N1CCC(c3cc(=O)[nH]cn3)CC1)c(C)n2C,–
C=CCC(CC=C)(CNC(=O)C(=O)Nc1cc(C)ccc1OC)c1ccc(OC)c(OC)c1,–
CCS(=O)(=O)Nc1ccc(C(=O)N2CCC3OCc4cnnn4C3C2)cc1 (stereo not drawn),–
Cc1ccc(-c2nn(-c3ccccc3)c3c2cnc2ccccc23)cc1C,–
Brc1ccc(-n2nc(-c3ccccc3)c3cnc4cc5c(cc4c32)OCO5)cc1,–
NC(CO)C(=O)NNCc1ccc(O)c(O)c1O (stereo not drawn),3!
O=C(Cn1ncc2c3ccccc3n(Cc3cccc(Cl)c3)c2c1=O)NCCCc1ccccc1,19
Cc1ccc(Cn2c3ccccc3c3cnn(CC(=O)Nc4cc(Cl)ccc4C)c(=O)c32)cc1,–
COc1ccc(Nc2nc3ccccc3nc2NS(=O)(=O)c2ccc(C)cc2)c(OC)c1,–
COc1ccc2nc(NS(=O)(=O)c3ccc(C)cc3)c(Nc3cc(Cl)ccc3OC)nc2c1,–
COc1ccccc1NC(=O)c1cc2c(C)nn(-c3ccccc3)c2s1,–
COCc1cc(N2CCOc3c(O)cc(-c4ccccc4C)cc3C2)ncn1,–
COc1ccccc1C(=O)Nc1ccc(OCc2cc(=O)n3cc(C)sc3n2)cc1,–
Cc1nonc1N1CCN(C(=O)c2ccc(N3CCCCC3)cc2)CC1,–
Cc1nc(C2CCCN(c3ncccn3)C2)cc(N2CCCC2)n1 (stereo not drawn),–
CC(C)N(Cc1ccccc1)C(=O)Cn1ncc2c3ccccc3n(Cc3ccccc3)c2c1=O,–
COC(=O)Cc1c(C)c2ccc3c(c2oc1=O)CN(Cc1ccc(C)cc1)CO3,–
CCN1CC2(CCC1=O)CCN(C(=O)Nc1ccccc1C)CC2,–
Cc1cc(NC(=O)C2CCCN(S(=O)(=O)c3ccc(Br)s3)C2)ccc1Br (stereo not drawn),–
Cc1c(NC(=O)CC(C)C)cccc1NC(=O)c1cncs1,–
O=C(Nc1onc2c1CCCC2)c1ccc(Cl)cc1,–
Cc1ccccc1Cn1c2ccccc2c2cnn(CC(=O)N3CCC(C)CC3)c(=O)c21,–
SMILES,fixLJ activator
CC(=O)c1ccc(NC(=O)C2CCCN(S(=O)(=O)c3ccc(Br)s3)C2)cc1 (stereo not drawn),3.2
COc1ccccc1-c1cccc(C(=O)NC2CC(c3cc(=O)[nH]cn3)C2)c1 (stereo not drawn),–
Cc1cc(C)n(CCCC(=O)N2Cc3nc(C)[nH]c(=O)c3C2)n1,–
CC(C)c1nc(CCNC(=O)CCc2cccnc2)cs1,–
O=C(NC1COCC1Cc1ccnc2ccccc12)C1(N2CCCC2)CCCC1 (stereo not drawn),–
COc1cc(Cl)c(C)cc1Nc1nc2ccccc2nc1NS(=O)(=O)c1ccccc1,3.4
Cc1cn2c(=O)cc(COc3ccc(NC(=O)c4ccccc4C)cc3)nc2s1,3.4
CC(C)c1ccc(/C=C(\C#N)c2nc(-c3cc4ccccc4oc3=O)cs2)cc1,–
Cc1ccc(C)c(NC2=C(c3ccc(C(F)(F)F)cc3)C(=O)c3ccccc32)c1,–
CC(C)c1noc(CNC(=O)N(Cc2cocn2)Cc2cocn2)n1,–
N#C/C(=C\c1ccc(-c2ccc(F)cc2F)o1)c1nc2ccccc2[nH]1,14
CCC(=O)N1CCCC(C(=O)N2CCC(Cc3nc(C)no3)CC2)C1 (stereo not drawn),–
Cc1nc2sccn2c1C(=O)N1CCN(C(=O)C2CCC2)CC1,–
CN(C)Cc1nnc(C2CCCN(Cc3cccnc3)C2)n1C (stereo not drawn),–
COCCCN1CC2(CCC1=O)CCN(C(=O)c1ccc3oc(C)cc3c1)CC2,–
CN1CCc2nc3sc(C(=O)c4ccc(F)cc4)c(N)c3cc2C1,–
O=C(CCCN1CCCC1=O)NC1CCOCC1Oc1ccc(CO)cc1 (stereo not drawn),–
CN(C)S(=O)(=O)CC1CN(C(=O)c2ccccc2)CC1O (stereo not drawn),–
CCN(CC)CCNC(=O)Cn1ncc2c3ccccc3n(Cc3ccc(Cl)cc3)c2c1=O,3.5
N#C/C(=C\c1ccc(-c2ccccc2C(=O)O)o1)c1nc2ccccc2[nH]1,–
Cc1ccc(CN2COc3ccc4c(-c5ccccc5)cc(=O)oc4c3C2)cc1,–
COc1ccc(F)c(F)c1C(=O)N1CCC(N2CCC(O)CC2)CC1,–
Cc1ccc(C)c(N2CCN(C3=C(c4ccccc4)C(=O)c4ccccc43)CC2)c1,–
CC(C)Cn1cncc1CNC(=O)c1cc(S(N)(=O)=O)ccc1F,–
CCN(Cc1ccc(SC)cc1)C(=O)NC(C)Cc1cc(C)[nH]n1 (stereo not drawn),–
SMILES,fixLJ activator
Cc1ccc2nc(-c3ccc(NC(=O)C(F)(F)F)cc3)sc2c1,–
CCCN(CCC)CCCNC(=O)Cn1ncc2c3ccccc3n(Cc3ccc(F)cc3)c2c1=O,–
C[C@H](N)[C@H](O)c1cccc(O)c1,–
CC(C(=O)N1CCC(c2[nH]ncc2-c2cccc(F)c2)CC1)N1CCCC1=O (stereo not drawn),–
COc1ccc(OCC2CCCN(C(=O)c3ccc4nc(C)[nH]c4c3)C2)cc1 (stereo not drawn),3.4
COc1ccc(C2=C(Nc3ccc(Br)c(C)c3)c3ccccc3C2=O)cc1,3.1
COc1cccc(CN2CCNC(=O)C2CC(=O)N2CCN(C)CC2)c1OC (stereo not drawn),–
N#C/C(=C\c1ccc(Cl)cc1)c1nc2ccccc2[nH]1,–
CCCCCn1c(=N)c(S(=O)(=O)c2ccc(C)cc2)cc2c(=O)n3cc(C)ccc3nc21,–
CCC(C)n1c(=N)c(S(=O)(=O)c2ccc(C)cc2)cc2c(=O)n3cc(C)ccc3nc21 (stereo not drawn),5.7
Cc1cc(CC2CN(C(=O)c3cc4cc(F)ccc4n3C)CC2O)n[nH]1 (stereo not drawn),–
Cc1nc2ccc(C(=O)N3CCCC4(CCc5cn[nH]c54)C3)cc2[nH]1 (stereo not drawn),–
Cc1nc(C2CCCN(C(=O)c3ccc4oc(C(C)C)nc4c3)C2)cc(=O)[nH]1 (stereo not drawn),–
COc1ccc(OC)c(Nc2cc(C(=O)NCc3ccccc3)c3ccccc3n2)c1,4.2
CCN1CCc2nc3sc(C(=O)c4ccccc4)c(N)c3cc2C1,26
COc1ccc(CN2CCOC3(CCN(CC(=O)O)C3)C2)c(OC)c1OC (stereo not drawn),–
CCC(NC(C)C)C(O)c1ccc(O)c(O)c1 (stereo not drawn),8.2
CC(=O)c1cccc(NC(=O)Cn2cnc3c2c(=O)n(C)c(=O)n3C)c1,–
Cn1cnc(C(=O)NC2CCC(NC(=O)CCCCc3ccccc3)C2)c1 (stereo not drawn),–
O=C(O)c1ccccc1Nc1cccc(C(F)(F)F)c1,–
COc1ccc(C(NC(=O)CCSC)C2CC(O)C2)cc1F (stereo not drawn),–
O=c1oc2c3c(ccc2c2ccccc12)OCN(Cc1ccccc1Cl)C3,–
CCc1ccc2ncc3c(-c4ccccc4)nn(-c4ccccc4)c3c2c1,3.3
CC(C)C(NC(=O)N1CCS(=O)(=O)CC1)c1nccn1C (stereo not drawn),–
Cc1ccccc1NC(=O)c1sc2nc3c(cc2c1N)CN(Cc1ccccc1)CC3,–
